PubChem BioAssay (NCATS)
A number with no mark means an inactive call. Calls come from the whole dose curve; as a rule, active = well fitted curve in the direction sought with a large enough effect; inconclusive = small, poorly fitted or top-dose-only effect, or another doubt; inactive = no such curve, though single readings can be large or run the other way.

The compounds below were run against Hexokinase-4 (Homo sapiens) + Glucokinase regulatory protein (Homo sapiens) (UniProt P35557+Q14397) (assay: qHTS assay for inhibitors of recombinant human GCK-GKRP interaction: ADP-Glo assay (AID 743206)). Settings: ADP-Glo luminescence, 60 min; series mostly up to 76.9 µM; activity, positive = activation: at the top concentration.
Sequence of Hexokinase-4 (Homo sapiens) + Glucokinase regulatory protein (Homo sapiens) (P35557 whole entry, looked up): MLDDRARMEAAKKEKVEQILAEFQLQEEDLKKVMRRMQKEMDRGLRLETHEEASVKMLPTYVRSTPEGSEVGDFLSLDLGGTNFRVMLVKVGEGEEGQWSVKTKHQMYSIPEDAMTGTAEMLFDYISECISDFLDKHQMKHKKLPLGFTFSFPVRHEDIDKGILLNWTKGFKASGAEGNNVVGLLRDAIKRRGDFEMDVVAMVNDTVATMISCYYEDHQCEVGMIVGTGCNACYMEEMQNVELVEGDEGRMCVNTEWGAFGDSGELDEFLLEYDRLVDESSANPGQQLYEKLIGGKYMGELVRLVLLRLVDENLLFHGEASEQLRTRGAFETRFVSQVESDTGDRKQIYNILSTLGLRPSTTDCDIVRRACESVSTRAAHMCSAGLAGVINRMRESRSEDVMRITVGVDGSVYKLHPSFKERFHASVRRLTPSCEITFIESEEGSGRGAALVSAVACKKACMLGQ
Sequence of Hexokinase-4 (Homo sapiens) + Glucokinase regulatory protein (Homo sapiens) (Q14397 whole entry, looked up): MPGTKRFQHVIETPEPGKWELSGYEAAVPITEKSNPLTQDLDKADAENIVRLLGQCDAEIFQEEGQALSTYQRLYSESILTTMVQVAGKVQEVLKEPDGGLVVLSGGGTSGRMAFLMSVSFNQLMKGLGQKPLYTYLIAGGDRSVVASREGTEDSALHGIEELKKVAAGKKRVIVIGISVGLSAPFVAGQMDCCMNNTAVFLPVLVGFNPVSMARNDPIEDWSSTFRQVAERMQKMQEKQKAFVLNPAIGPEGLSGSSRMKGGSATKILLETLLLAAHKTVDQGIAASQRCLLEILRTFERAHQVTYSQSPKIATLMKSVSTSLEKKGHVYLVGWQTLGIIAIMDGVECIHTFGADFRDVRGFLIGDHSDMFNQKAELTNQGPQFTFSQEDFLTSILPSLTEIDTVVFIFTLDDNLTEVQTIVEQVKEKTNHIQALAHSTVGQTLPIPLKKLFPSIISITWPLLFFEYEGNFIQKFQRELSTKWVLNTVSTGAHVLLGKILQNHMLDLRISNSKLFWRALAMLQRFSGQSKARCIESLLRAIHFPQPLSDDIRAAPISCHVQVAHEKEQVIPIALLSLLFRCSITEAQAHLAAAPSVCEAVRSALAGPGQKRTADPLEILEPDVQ
Source text: Glucokinase (GCK) is a glucose sensor in hepatocytes and pancreatic beta-cells. Hepatic GCK is regulated by glucokinase regulatory protein (GKRP), which is predominantly localized to the liver. GKRP binds to GCK inhibiting its activity in the fasting state while in the presence of glucose the GKRP is displaced. There is an additional layer of regulation by fructose 1-phosphate and fructose 6-phosphate, which inhibit and enhance the GCK-GKRP interaction, respectively. GCK plays a role in glucose homeostasis and there is an interest in the development of strategies to activate GCK to lower blood glucose levels in type 2 diabetes. To date the majority of effort has focused on direct activation of GCK and the assays developed herein look to activate GCK by inhibiting its binding to GKRP. A compound that inhibits the interaction of GCK with GKRP could be important for the treatment of diabetes and can also be used as a tool compound to further elucidate GCK-GKRP biology. To that end, we have developed a sensitive HTS biochemical assay where in GCK activity is coupled to luciferase to interrogate the GCK-GKRP interaction. This assay was screened against a small compound library to look for modulators of activity.
2 uL of 15 nM GST-GCK and 15 nM FLAG-GKRP proteins with 2 uM S6P (columns 1-2, 4-48; Millipore, Billerica, MA) are dispensed into Greiner, white solid-bottom 1536-well assay plates; columns 3 receive buffer without GCK as a control for maximum inhibition. Compounds (23 nL) are then transferred via Kalypsys pin tool equipped with 1536-pin array (10 nL slotted pins, V&P Scientific, San Diego, CA). The library compounds are in columns 5-48 and columns 1-4 serve as controls with DMSO in columns 1 and 3 and 26 mM 1:1.5 fold serial of gluckokinase activator (GKA-EMD) in column 2 and 26 mM of the glucokinase activator (GKA-EMD) in column 4. Following addition of compound, 1 uL of ATP […] is added, and the plate is incubated for 60 minutes at room temperature. The amount of ADP is then quantified by the ADP-Glo Kit (Promega, Madison, WI). First, 2 uL of the first kit reagent is added, and the reaction is incubated for 45 minutes; then, 4 uL of the second kit reagent are added and the reaction is incubated for 30 minutes at which time the luminescence is read on a Viewlux plate reader (Perkin-Elmer, Waltham, MA). The final concentration of reagents in the reaction are 0.4 mM ATP, 25 mM Hepes pH 7.6, 25 mM KCl, 2 mM MgCl2, 1 mM DTT, 0.025% BSA, 0.01% Tween 20, 5 mM glucose. Data are normalized to DMSO-treated control columns with (maximum signal) and without (minimum signal) enzyme.
`Cc1cccc(C(=O)NCN2CCN(c3ccccc3C#N)CC2)c1` was tested, and the “activity, positive = activation” value was 1.39%.
For `Fc1ccc(CN(C2=NCCN2)c2c(Cl)cccc2Cl)cc1`, the “activity, positive = activation” value was -3.88%.
`NC1C=CC=C(C(=O)O)C1` (stereo not given) was tested, and the “activity, positive = activation” value was 0.598%.
`COC(=O)C(C)(N)Cc1ccc(O)cc1` (stereo not given) was tested, and the “activity, positive = activation” value was 1.16%.
For `CCCc1c(-c2ccc(O)cc2)nn(-c2ccc(O)cc2)c1-c1ccc(O)cc1`, the “activity, positive = activation” value was -2.64%.
`CC(=O)NNC(=O)N1Cc2ccccc2Oc2ccc(Cl)cc21` was tested, and the “activity, positive = activation” value was 0.752%.
With `O=C(O)C1=CCCN(CCON=C(c2ccccc2)c2ccccc2)C1` the “activity, positive = activation” value was -3.13%.
With `CCCCC[C@H](CC(=O)NO)C(=O)N[C@H](C(=O)N1CCC[C@H]1CO)C(C)C` the “activity, positive = activation” value was 3.88%.
`CC(O)C(O)[C@H]1CNc2nc(N)[nH]c(=O)c2N1` (stereo not given in full) was tested, and the “activity, positive = activation” value was 1.42%.
`NC(N)=NC(N)=Nc1cccc(Cl)c1` was tested, and the “activity, positive = activation” value was 3.09%.
In the case of `CC(=O)NCCc1c[nH]c2ccc(O)cc12`, the “activity, positive = activation” value is reported as 3.78%.
`CC1=C(/C=C/C(C)=C/C=C/C(C)=C\C(=O)O)C(C)(C)CCC1` was tested, and the “activity, positive = activation” value was 1.79%.
For `O=S(=O)(c1cccc2c(Cl)cccc12)N1CCCNCC1`, the “activity, positive = activation” value was -0.544%.
For `C[C@H](O)C(=O)C1=Nc2c(nc(N)[nH]c2=O)NC1`, the “activity, positive = activation” value was 3.56%.
With `CN(C)CCC(c1ccc(Br)cc1)c1ccccn1` (stereo not given) the “activity, positive = activation” value was 3.3%.
With `Nc1ccc(-c2nc3ccc(-c4nc5ccc(N)cc5[nH]4)cc3[nH]2)cc1` the “activity, positive = activation” value was -15.7%.
For `Nc1ncnc2c1c(-c1ccc(Oc3ccccc3)cc1)cn2C1CCCC1`, the “activity, positive = activation” value was -2.96%.
`COc1ccc2c(c1)c(CC(=O)O)c(C)n2Cc1ccc(Cl)cc1` was tested, and the “activity, positive = activation” value was -1.11%.
`O=C(O)C1=CCNCC1` was tested, and the “activity, positive = activation” value was -1.96%.
`C=C1C[C@@]23CC[C@H]4[C@@](C)(CCC[C@@]4(C)C(=O)OC4OC(CO)C(O)C(O)C4O)[C@@H]2CC[C@]1(OC1OC(CO)C(O)C(O)C1OC1OC(CO)C(O)C(O)C1O)C3` (stereo not given in full) was tested, and the “activity, positive = activation” value was -1.24%.
In the case of `C[C@H]1CC2C3CCC4=CC(=O)C=C[C@]4(C)[C@@]3(Cl)[C@@H](O)C[C@]2(C)[C@@]1(O)C(=O)CO` (stereo not given in full), the “activity, positive = activation” value is reported as -2.93%.
For `COc1ccc2c(c1)CCC1C2CC[C@@]2(C)C1CC[C@@H]2NCCCCCCN1C(=O)C=CC1=O` (stereo not given in full), the “activity, positive = activation” value was -13.2%.
With `NC(Cc1cccc(-c2ccccc2CP(=O)(O)O)c1)C(=O)O` (stereo not given) the “activity, positive = activation” value was 2.15%.
In the case of `NCC(O)(CS(=O)(=O)O)c1ccc(Cl)cc1` (stereo not given), the “activity, positive = activation” value is reported as -1.94%.
For `O=C(O)c1cc(=O)cc(C(=O)O)[nH]1`, the “activity, positive = activation” value was 0.38%.
In the case of `O=c1oc(Cl)c(Cl)c2ccccc12`, the “activity, positive = activation” value is reported as 4.1%.
For `CN[C@H](CC(=O)O)C(=O)O`, the “activity, positive = activation” value was 2.56%.
In the case of `Cc1nc2n(c(=O)c1CCN1CCC(c3noc4cc(F)ccc34)CC1)CCCC2O` (stereo not given), the “activity, positive = activation” value is reported as -2.6%.
In the case of `CCN(CC)CCOC(=O)c1cc(Cl)c(N)cc1OC`, the “activity, positive = activation” value is reported as 2.94%.
`O=c1[nH]c(=S)[nH]c(-c2ccccc2)c1Cc1c(O)ccc2ccccc12` was tested, and the “activity, positive = activation” value was -1.96%.
With `CC(N)(Cc1ccc(O)cc1)C(=O)O` (stereo not given) the “activity, positive = activation” value was 5.66%.
`Cc1ccc2c(c1)C(N1CCN(C)CC1)=Nc1cccnc1N2` was tested, and the “activity, positive = activation” value was 4.02%.
In the case of `CN1C2CCC1CC(OC(c1ccccc1)c1ccccc1)C2` (stereo not given), the “activity, positive = activation” value is reported as 2.68%.
In the case of `C[C@H](NC(=O)/C(C#N)=C/c1ccc(O)c(O)c1)c1ccccc1`, the “activity, positive = activation” value is reported as -3.05%.
`Nc1ncnc2c1nc(Sc1ccc(Cl)cc1)n2[C@H]1OC2COP(=O)(O)O[C@@H]2C1O` (stereo not given in full) was tested, and the “activity, positive = activation” value was 3.42%.
In the case of `COc1ccccc1N1CCN(CCCNc2c(C)c(=O)n(C)c(=O)n2C)CC1`, the “activity, positive = activation” value is reported as -0.0851%.
For `CC(N)(Cc1ccc(O)c(O)c1)C(=O)O` (stereo not given), the “activity, positive = activation” value was 0.717%.
In the case of `CCCCS(=N)(=O)CC[C@H](N)C(=O)O` (stereo not given in full), the “activity, positive = activation” value is reported as 1.95%.
For `O=[N+]([O-])c1cccc2c(Br)[nH]nc12`, the “activity, positive = activation” value was 4.8%.
For `Nc1nc2c(nc(Br)n2C2OC3COP(=O)(O)O[C@@H]3C2O)c(=O)[nH]1` (stereo not given in full), the “activity, positive = activation” value was -0.842%.
